These results are taken from PubChem BioAssay (NCI).

Several values for one entry are separate records, joined by “and”; a condition that tells them apart may be missing. Equal values may be shown once. This is part of a sample that, as a whole, favours compounds with a hit. Of some 83,000 tested, about 20% had one in any assay.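 In brief: 96-well plates, 48 h treatment, single concentration, percent growth endpoint.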 Values without a mark were called inactive. Activity calls are given as the source filed them. The calls were made as follows: active = growth percent below 10; inactive = the rest.

Some test systems named below: DU-145 prostate; MALME-3M melanoma; MDA-MB-231 breast; RXF 393 renal; SF-268 CNS; SF-295 CNS; SF-539 CNS; UACC-257 melanoma; M14 melanoma.
Experiment in all cases: NCI-60 one-dose screen, 48 h (100 = growth as untreated, 0 = no growth, -100 = all killed)
Another experiment deals with K-562 leukemia. As to conditions: 10 µM unless noted.

Turning to `CC(=O)Nc1cccc(-n2c(COc3ccc(I)cc3)nc3ccccc32)c1`, the growth with DU-145 prostate (10 µM unless noted) was 99.4% and 101%; in the experiment with K-562 leukemia, 67.5% and 104%; in the experiment with MALME-3M melanoma (10 µM unless noted) it was 86.9% and 106%; with MDA-MB-231 breast (10 µM unless noted), 70.7% and 109%; in the experiment on RXF 393 renal (10 µM unless noted), 80.7% and 107%; with SF-268 CNS (10 µM unless noted), 81% and 99.1%. Moreover, the growth in the experiment with SF-295 CNS (10 µM unless noted) is 79.1% and 101%; in the experiment with SF-539 CNS (10 µM unless noted), 84.5% and 107%; in the experiment with UACC-257 melanoma (10 µM unless noted) it was 112% and 106%; with M14 melanoma (10 µM unless noted) it was 102% and 115%.

With `CC/C(=C(/c1ccc(O)cc1)c1ccc(OCCN(C)C(=O)CCOCCNC(=O)Cc2ccc3c(c2)CN([C@@H]2CCC(=O)NC2=O)C3=O)cc1)c1ccccc1`, the growth was 109% with DU-145 prostate (1 µM); 101% with DU-145 prostate (10 µM); 42.7% in the experiment on MALME-3M melanoma (1 µM); 13.3% in the experiment with MALME-3M melanoma (10 µM); 11% in the experiment on MDA-MB-231 breast (1 µM); -5.68% (active) in the experiment on MDA-MB-231 breast (10 µM). Further, the growth with RXF 393 renal (1 µM) is 104%; with RXF 393 renal (10 µM), 93.8%; in the experiment with SF-268 CNS (1 µM) it was 96.5%; in the experiment on SF-268 CNS (10 µM), 72.6%; in the experiment on SF-295 CNS (1 µM), 103%; in the experiment on SF-295 CNS (10 µM), 94.7%. Also, the growth was 87.9% in the experiment on SF-539 CNS (1 µM); 78.4% in the experiment on SF-539 CNS (10 µM); 91% in the experiment with UACC-257 melanoma (1 µM); 96.1% in the experiment with UACC-257 melanoma (10 µM); 92.2% in the experiment on M14 melanoma (1 µM); 65% in the experiment on M14 melanoma (10 µM).

Regarding `O=c1ccc(Cn2c(C(F)(F)F)cc3c(Cl)ncnc32)c[nH]1`, the growth is 86.3% in the experiment with DU-145 prostate (10 µM unless noted); 3.37% (active) in the experiment on K-562 leukemia; 91.4% in the experiment on MALME-3M melanoma (10 µM unless noted); 52.6% with MDA-MB-231 breast (10 µM unless noted); 86.5% with RXF 393 renal (10 µM unless noted); -22.9% (active) with SF-268 CNS (10 µM unless noted). Besides, the growth was 97.6% in the experiment with SF-295 CNS (10 µM unless noted), 87.4% in the experiment on SF-539 CNS (10 µM unless noted), 24% with UACC-257 melanoma (10 µM unless noted) and -51.5% (active) in the experiment with M14 melanoma (10 µM unless noted).

With `CC/C(=C(/c1ccc(O)cc1)c1ccc(OCCN(C)C(=O)COCCOCCNC(=O)c2ccc3c(c2)CN([C@@H]2CCC(=O)NC2=O)C3=O)cc1)c1ccccc1`, the growth in the experiment on DU-145 prostate (1 µM) was 107%; with DU-145 prostate (10 µM) it was 109%; in the experiment on MALME-3M melanoma (1 µM), 64.1%; in the experiment on MALME-3M melanoma (10 µM), 31.4%; in the experiment on MDA-MB-231 breast (1 µM), 25.5%; with MDA-MB-231 breast (10 µM), 8.81% (active). Also, the growth in the experiment on RXF 393 renal (1 µM) is 98.3%; with RXF 393 renal (10 µM), 99%; with SF-268 CNS (1 µM), 88.3%; with SF-268 CNS (10 µM) it was 83.7%; with SF-295 CNS (1 µM), 102%; with SF-295 CNS (10 µM) it was 94.8%. Besides, the growth with SF-539 CNS (1 µM) is 92.1%; with SF-539 CNS (10 µM), 91.1%; in the experiment with UACC-257 melanoma (1 µM), 96.2%; with UACC-257 melanoma (10 µM) it was 95.5%; with M14 melanoma (1 µM), 89.9%; in the experiment with M14 melanoma (10 µM), 92%.

Consider `Fc1ccc(Nc2nnc(-c3c[nH]c4ccccc34)o2)cc1`, for which the growth with DU-145 prostate (10 µM unless noted) was 98%; in the experiment with K-562 leukemia, 66.9%; with MALME-3M melanoma (10 µM unless noted), 80.8%; with MDA-MB-231 breast (10 µM unless noted), 60.8%; in the experiment with RXF 393 renal (10 µM unless noted), 93.9%; in the experiment on SF-268 CNS (10 µM unless noted) it was 73.1%. The growth in the experiment on SF-295 CNS (10 µM unless noted) was 84.1%; in the experiment with SF-539 CNS (10 µM unless noted) it was 71.2%; with UACC-257 melanoma (10 µM unless noted), 92.7%; in the experiment with M14 melanoma (10 µM unless noted), 102%.

`CC(=O)C[n+]1cccc2c3ccccc3ccc21`: the growth with DU-145 prostate (10 µM unless noted) is 105%; in the experiment with K-562 leukemia, 69%; in the experiment on MALME-3M melanoma (10 µM unless noted), 63.5%; in the experiment with MDA-MB-231 breast (10 µM unless noted) it was 85.7%; with RXF 393 renal (10 µM unless noted), 46.3%; in the experiment on SF-268 CNS (10 µM unless noted), 66.5%. Moreover, the growth in the experiment on SF-295 CNS (10 µM unless noted) is 93.9%; in the experiment on SF-539 CNS (10 µM unless noted), 89.6%; in the experiment with UACC-257 melanoma (10 µM unless noted), 48.8%; in the experiment with M14 melanoma (10 µM unless noted), 98.7%.

Take `CC/C(=C(\c1ccc(O)cc1)c1ccc(OCCNC)cc1)c1ccccc1`: the growth was 103% with DU-145 prostate (1 µM); 83.6% in the experiment with DU-145 prostate (10 µM); 88.6% in the experiment on MALME-3M melanoma (1 µM); 91% in the experiment with MALME-3M melanoma (10 µM); 96.3% in the experiment on MDA-MB-231 breast (1 µM); 82.5% in the experiment with MDA-MB-231 breast (10 µM). Moreover, the growth is 103% in the experiment with RXF 393 renal (1 µM); 82.4% in the experiment on RXF 393 renal (10 µM); 104% in the experiment on SF-268 CNS (1 µM); 79.8% with SF-268 CNS (10 µM); 99.6% in the experiment on SF-295 CNS (1 µM); 96.4% with SF-295 CNS (10 µM). Besides, the growth with SF-539 CNS (1 µM) was 93.6%; in the experiment on SF-539 CNS (10 µM), 85.2%; in the experiment on UACC-257 melanoma (1 µM), 95.3%; in the experiment with UACC-257 melanoma (10 µM), 97.2%; with M14 melanoma (1 µM), 107%; in the experiment on M14 melanoma (10 µM), -18.8% (active).

Turning to `CC/C(=C(\c1ccc(O)cc1)c1ccc(OCCN(C)C(=O)CCOCCNC(=O)c2ccc3c(c2)CN([C@@H]2CCC(=O)NC2=O)C3=O)cc1)c1ccccc1`, the growth with DU-145 prostate (1 µM) is 105%; in the experiment on DU-145 prostate (10 µM), 109%; in the experiment with MALME-3M melanoma (1 µM), 78.4%; in the experiment with MALME-3M melanoma (10 µM), 52.5%; in the experiment on MDA-MB-231 breast (1 µM), 33.7%; in the experiment on MDA-MB-231 breast (10 µM) it was 21.8%. The growth is 102% in the experiment on RXF 393 renal (1 µM); 90% in the experiment on RXF 393 renal (10 µM); 89.3% in the experiment with SF-268 CNS (1 µM); 100% in the experiment with SF-268 CNS (10 µM); 96.2% in the experiment with SF-295 CNS (1 µM); 93.2% in the experiment on SF-295 CNS (10 µM). Moreover, the growth is 94.6% in the experiment on SF-539 CNS (1 µM); 88.9% in the experiment with SF-539 CNS (10 µM); 101% in the experiment with UACC-257 melanoma (1 µM); 88.3% in the experiment on UACC-257 melanoma (10 µM); 90.5% with M14 melanoma (1 µM); 92.8% in the experiment with M14 melanoma (10 µM).

On to `CCOc1ccc(-c2cc(-c3cc(C(C)C)c(O)cc3C)nn2-c2ccc(S(N)(=O)=O)cc2)cc1`, for which the growth is 34.6% in the experiment on DU-145 prostate (10 µM unless noted); 12.4% in the experiment on K-562 leukemia; 65.8% in the experiment on MALME-3M melanoma (10 µM unless noted); 37.5% with MDA-MB-231 breast (10 µM unless noted); 38.9% in the experiment with RXF 393 renal (10 µM unless noted); 44.1% in the experiment with SF-268 CNS (10 µM unless noted). For the same molecule, the growth in the experiment with SF-295 CNS (10 µM unless noted) was 35.6%; in the experiment on SF-539 CNS (10 µM unless noted), 11.9%; in the experiment with UACC-257 melanoma (10 µM unless noted), 46.8%; with M14 melanoma (10 µM unless noted), 49.3%.
